According to PubChem BioAssay AID1645875 (National Center for Advancing Translational Sciences (NCATS), 2021):
Inconclusive results are not listed. Active and inactive are the calls of the source. Calls follow the shape of the dose curve; as a rule, active = well fitted inhibition curve with a large enough effect; inconclusive = small, poorly fitted or top-dose-only effect; inactive = no such curve, though single readings can be large or run the other way.

molecular target: N-terminal Xaa-Pro-Lys N-methyltransferase 1 (Homo sapiens) (UniProt Q9BV86); test: Orthogonal qHTS for Inhibitors of N-terminal methyltransferase 1 (NTMT1): ThioGlo Assay; conditions: NTMT1 SAHH-coupled ThioGlo fluorescence, 30 min; series mostly up to 84.5 µM
Text: Assay Submitter (PI): Rong Huang Ph.D. Purdue University, West Lafayette, IN 47907 The N-terminal methytransferase 1 is the first methyltransferase that methylates protein alpha-N-amines and plays an important role in regulating cell mitosis, chromatin interactions and DNA repair. It is observed to be over-expressed in various cancer patient tissues like malignant melanoma and colorectal cancer tissues. Knockdown of NTMT1 in cancer cells causes cell mitotic defects and enhances sensitivity to DNA damaging chemotherapeutics. […] These critical cellular processes in which NTMT1 is implicated, coupled with emerging links to cellular dysfunction, strengthen the inference that NTMT1 is a compelling novel anticancer target. Progress have been made in understanding the molecular properties of NTMT1 and the biological consequences of protein alpha-N-terminal methylation, but there are no specific small molecule probes available for NTMT1 to fully characterize its MTase activity. To address this unmet need, a panel of assay is created and established to enable quantitative high-throughput screening (qHTS) for novel, potent, and selective small molecule NTMT1 inhibitors. Two orthogonal qHTS that use different reagents (ThioGlo vs. MTaseGlo) are developed for primary robotic screening against the NCATS chemical library of more than 400,000 small molecules. Identified inhibitors are reacquired, validated, and further characterized. […] Early Translation Branch (ETB) National Center for Advancing Translational Sciences (NCATS) National Institute of Health (NIH)
Materials: NTMT1 enzyme, substrate SPKRIA, control peptide RCC1-6 is provided by the Huang laboratory. MTaseGlo Assay: PROTOCOL TABLE; SEQUENCE No. (e.g., 1, 2, 3, etc.); […] (e.g., Cells, Incubation, Reagent, etc.); VALUE; DESCRIPTION 1; Enzyme; 3 uL; Dispense enzyme mixture (final concentrations of 125 nM NTMT1) into Greiner 1536-well black / solid bottom assay plate (Greiner Bio One, Monroe, NC). 2; Compounds; 23 nL; Compounds (at various concentration) and 1uM final concentration of RCC1-6 (SPKRIA) control were transferred via a Kalypsys Pin Tool (Wako USA) equipped with a 1536-slotted pin array (Wako Automation, Richmond, VA). 3; Incubation; 1 min; Incubate at room temperature. 4; Substrate; 1 uL; Dispense 1 uL of substrate solution (100uM SAM, 10uM SAHH, 15uM ThioGlo3 final concentration) was added to the wells bringing the final assay volume to 4uL. The assay plate was covered with metal lids. 5; Detection; Fluorescence; Initial fluorescence readout (background signal) was detected using the ViewLux microplate imager with an excitation filter of 340 nm and 450 nm emission filter. 6; Incubation; 30 min; Assay plates were incubation at room temperature in the dark. 7; Detection; Fluorescence; Final fluorescence readout was detected using the ViewLux microplate imager with an excitation filter of 340 nm and 450 nm emission filter. The data was normalized to the background fluorescence.

Chain of N-terminal Xaa-Pro-Lys N-methyltransferase 1 (Homo sapiens) (Q9BV86 whole entry, looked up): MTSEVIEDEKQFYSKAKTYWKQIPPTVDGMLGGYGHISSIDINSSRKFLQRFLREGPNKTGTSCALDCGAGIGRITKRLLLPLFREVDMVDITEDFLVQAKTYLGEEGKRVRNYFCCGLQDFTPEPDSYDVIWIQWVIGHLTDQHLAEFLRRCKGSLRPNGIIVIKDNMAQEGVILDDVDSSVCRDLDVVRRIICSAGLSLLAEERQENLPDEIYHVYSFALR

SMILES	Potency
CN[C@@H]1C[C@@H](c2ccc(Cl)c(Cl)c2)c2ccccc21	inactive
C[N+]1(C)CCN(c2ccccc2)CC1	2.74 µM (active)
NC(=O)CI	6.89 µM (active)
NC1CCc2cc(O)c(O)cc2C1 (stereo unspecified)	10.9 µM (active)
C[N+](C)(C)CC#CCN1CCCC1=O	1.54 µM (active)
C[N+]1(C)C2CCC1CC(OC(=O)c1c[nH]c3ccccc13)C2 (stereo unspecified)	1.94 µM (active)
